Bioassay records as filed in PubChem BioAssay.
The list is not random: actives were taken first. Their share in the collection is about 21%.
Sm TGR block – inhibitors of Schistosoma mansoni thioredoxin glutathione reductase; Q962Y6; purified TGR, DTNB reduction, TNB absorbance 405 nm; Potency, µM (doses to about 114 µM), usual class: inhibitors; actives 3% (n = 360,000); AID 485364; further: nearly all actives have a fitted effect of over 60% in size
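Kinetic colorimetric format: TGR-catalysed, NADPH-driven DTNB reduction monitored via TNB absorbance. Enzyme dispensed at 20 nM; compound exposure 15 min at room temperature before reaction start.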
CHX counter – affects cycloheximide protein synthesis inhibition readout, counter-screen. actives 12% (n = 300,000). cell reporter, cycloheximide protein synthesis inhibition counterscreen. max response, %. AID 2314; in the data active means max response mostly above about 13%, no sharp cut-off; inactive means mostly below about 14%; further: read at 38.3 µM for the half of the compounds with a filed dose
NS1 inh – influenza NS1 inhibition; Potency, µM (doses to about 46.1 µM); actives 0.4% (n = 270,000); calls by dose curve; further: actives are rising curves; nearly all actives have a fitted effect of over 50% in size
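A cell-based growth assay was used: compounds that relieve NS1-induced slow growth of budding yeast raise OD600. Assay medium was yeast nitrogen base with ammonium sulphate and -URA supplement, pH 6.0, with 2% galactose.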
Pf growth 96h – inhibits malaria parasite growth, 96 h. P. falciparum luciferase reporter growth, 96 h. Potency, µM (series often up to 28.7 µM), actives largely listed as inhibitors. actives 6.9% (n = 320,000)
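Luminescence readout: decreased luciferase signal marks inhibited growth of reporter-expressing P. falciparum in infected red cells (2% hematocrit, 0.05% parasitemia final), exposed to compound two generations (96 h, 37 C, 5% CO2).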
Shiga inhibitor – Shiga toxin inhibition; inhibition, % at 38.7 µM; Vero cells, Shiga toxin protein synthesis inhibition reporter; actives 9.2% (n = 290,000); AID 2315; in the data active means inhibition mostly above about 28%, no sharp cut-off; inactive means mostly below about 43%
Pf growth 48h – inhibits P. falciparum growth in the first generation, 48 h | P. falciparum luciferase growth in erythrocytes, 48 h | Potency, µM (top dose mostly 28.7 µM), most hits filed as inhibitors | actives 5.9% (n = 310,000) | AID 504832
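Firefly luciferase activity from engineered P. falciparum reports growth; inhibitors lower the luminescent signal. Cultures contained 2% hematocrit erythrocytes at 0.1% final parasitemia.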
Numbers stand for hits. Unless noted, the call rests on the fitted dose curve; in most records, active means well fitted curve in the direction sought with a large enough effect; inconclusive means small, poorly fitted or top-dose-only effect, or another doubt; inactive means no such curve, though single readings can be large; an effect the other way counts as inactive or inconclusive.

How did Cc1ccc(N2C(=O)C(CC(=O)Nc3cccc(F)c3)N(C3CC3)C2=O)cc1 (stereo not drawn) do in these assays?
Sm TGR block: 50µM; CHX counter: 18; NS1 inh: inactive; Pf growth 96h: inactive; Shiga inhibitor: inactive; Pf growth 48h: inactive

What do the screens show for `COc1ccc(-n2c(=O)c3c4c(sc3n(CC(=O)C(C)(C)C)c2=O)CCCC4)c(OC)c1`?
Sm TGR block: inactive

How did COc1cccc(NC(=O)CSc2ccc3nnc(CCNC(=O)c4ccccc4)n3n2)c1 do in these assays?
Sm TGR block: inactive; CHX counter: inactive; NS1 inh: inactive; Pf growth 96h: 10.4µM; Shiga inhibitor: inactive; Pf growth 48h: inactive

Results for COc1ccc2c3c([nH]c2c1)C1CC2C(CC(O)C(OC)C2C(=O)O)CN1CC3 (stereo not drawn) ?
Sm TGR block: inactive; CHX counter: inactive; NS1 inh: inactive; Pf growth 96h: 3.7µM; Shiga inhibitor: inactive; Pf growth 48h: 9.3µM

Results for Cc1ccccc1C(=O)Nc1sc2c(c1C(=O)NCc1ccco1)CCC(C(C)(C)C)C2 (stereo not drawn) ?
Sm TGR block: inactive

What do the screens show for `COc1ccc(C)cc1-n1cnnn1`?
Sm TGR block: inactive; CHX counter: inactive; NS1 inh: inactive; Pf growth 96h: inactive; Shiga inhibitor: inactive; Pf growth 48h: inactive

What do the screens show for `OC1(c2ccc(Br)cc2)CCNCC1`?
Sm TGR block: 50µM; CHX counter: inactive; NS1 inh: inactive; Shiga inhibitor: inactive; Pf growth 48h: inactive

What do the screens show for `Cc1cc(C)nc(SCC(=O)OCC(=O)Nc2ccccc2)n1`?
Sm TGR block: inactive; CHX counter: inactive; NS1 inh: inactive; Pf growth 96h: inactive; Shiga inhibitor: inactive; Pf growth 48h: inactive

Results for O=C(COC(=O)C1(c2cccc(F)c2)CCCC1)NCc1ccc2c(c1)OCO2 ?
Sm TGR block: inactive; CHX counter: inactive; NS1 inh: inactive; Pf growth 96h: inactive; Shiga inhibitor: inactive; Pf growth 48h: inactive

What do the screens show for `COC(=O)c1cn(-c2ccccc2)nc1-c1ccccc1`?
Sm TGR block: inactive; CHX counter: inactive; NS1 inh: inactive; Pf growth 96h: inactive; Shiga inhibitor: inactive

What do the screens show for `CCn1cc(C(=O)Nc2ccc(C)c([N+](=O)[O-])c2)cn1`?
Sm TGR block: inactive; CHX counter: inactive; NS1 inh: inactive; Pf growth 96h: inactive; Shiga inhibitor: active; Pf growth 48h: inactive

Results for Nc1c(-c2ccc3c(c2)OCCO3)oc2ccccc2c1=O ?
Sm TGR block: inactive; CHX counter: 33; NS1 inh: inactive; Pf growth 96h: inactive; Shiga inhibitor: 70; Pf growth 48h: inactive

Results for Cc1ccc(-n2nnc(-c3nsc(NC(=O)c4cccc(Cl)c4)n3)c2C)cc1C ?
Sm TGR block: inactive

Results for O=c1[nH]c2cc3c(cc2cc1CN(Cc1nnnn1C1CCCC1)C1CCCC1)OCCO3 ?
Sm TGR block: 50µM; CHX counter: inactive; NS1 inh: inactive; Pf growth 96h: 9.3µM; Shiga inhibitor: inactive

What do the screens show for `Cc1cc(C)cc(NC(=S)Nc2cccc3ccccc23)c1`?
Sm TGR block: inactive; CHX counter: inactive; NS1 inh: inactive; Pf growth 96h: inactive; Shiga inhibitor: inactive; Pf growth 48h: inactive

Results for Cc1ccc(S(=O)(=O)Nc2cccc3ccc(C)nc23)cc1 ?
CHX counter: inactive; Shiga inhibitor: inactive

Results for CCCC(=O)NC(NC(=S)Nc1ccc(S(N)(=O)=O)cc1)C(Cl)(Cl)Cl (stereo not drawn) ?
Sm TGR block: inactive; CHX counter: inactive; NS1 inh: inactive; Pf growth 96h: inconclusive; Shiga inhibitor: inactive; Pf growth 48h: inactive

How did CC(=O)NC1CC(=O)N(c2ccc3c(c2)OCCO3)C1 (stereo not drawn) do in these assays?
Sm TGR block: inactive

What do the screens show for `Cc1cc(N/N=C/c2ccc(O)cc2O)nc(-n2nc(C)cc2C)n1`?
Sm TGR block: inactive; CHX counter: inactive; NS1 inh: inactive; Pf growth 96h: inconclusive; Shiga inhibitor: inactive; Pf growth 48h: 1.9µM

How did COc1cccc(-c2nnc(NC(=O)c3ccco3)s2)c1 do in these assays?
Sm TGR block: inactive; CHX counter: 32; NS1 inh: inactive; Pf growth 96h: inactive; Shiga inhibitor: 96; Pf growth 48h: inactive

Results for COc1ccc(NC(=O)C(NC(=O)/C=C\c2ccc3c(c2)OCO3)c2ccc(C)cc2)cc1 (stereo not drawn) ?
Sm TGR block: inactive
